High-throughput results as filed in PubChem.
Sa ugtP lethal: growth inhibition of ugtP-null S. aureus, primary screen, RN4220 ugtP deletion, OD600. 16 h. growth inhibition, % (no concentration beside the values). 0.54% of 330,000 active; in the data active means growth inhibition above about 68%;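 further: plate controls were untreated wells for no effect and antibiotic for full effect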
3CLpro inhibitor: SARS-CoV 3CLpro protease inhibitors, primary screen, biochemical, quenched FRET; Replicase polyprotein 1ab (Severe acute respiratory syndrome coronavirus), P0C6X7; recombinant SARS-CoV 3CLpro, quenched FRET peptide cleavage; inhibition, % at 6 µM; 0.14% of 290,000 active; AID 1706, 2009; in the data active means inhibition above about 12%
PfHsp40 rescue: rescue of yeast from PfHsp40 toxicity, primary screen, S. cerevisiae, ATP luminescence; S. cerevisiae expressing PfHsp40, growth rescue; growth rescue, % at 12.5 µM; 0.68% of 340,000 active; AID 504582, 2011; in the data active means growth rescue above about 28%, passing the limit was not always enough;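 further: yeast W303a lacking pdr1 and pdr3 grown in galactose medium; growth measured after three days at 30 °C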
RN4220 kill: growth inhibition of S. aureus RN4220, primary screen, OD600. 0.33% of 330,000 active. 16 h. inhibition, % (concentration not given with the values); in the data active means inhibition above about 85%;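 further: plate controls were untreated cells for no effect and reference antibiotic for full effect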
BJeLR lethal: MLPCN primary cell-based screen for lethality selective to Ras in HRASV12 cells; BJeLR (HRASV12) viability, CellTiter-Glo ATP luminescence, 48 h; inhibition, % (test concentration not listed); 0.17% of 300,000 active; AID 1554, 2009; in the data active means inhibition above about 50%
Numbers without * were called inactive; . = no result shown. Sampled rows, rich in hits. Any-hit rate of the full collection: about 1.3%.

SMILES	Sa ugtP lethal	3CLpro inhibitor	PfHsp40 rescue	RN4220 kill	BJeLR lethal
O=C(Nc1nnc(SCc2c(Cl)cccc2Cl)s1)c1ccc2ncsc2c1	.	-1	.	.	-4
O=C(Nc1ccccc1Cl)C(Cl)=C(Cl)S(=O)c1ccccc1 (stereo unspecified)	100*	.	.	101*	.
COc1ccc(Oc2nc3ccccc3nc2C(F)(F)F)cc1	11	4	0	9	1
CCCCCCCCCCCCCCCC[n+]1ccc(C=NO)cc1	101*	.	.	101*	.
CC1(C)CC(=O)C=C(NCCO)C1	13	-5	2	3	3
COc1cc(Cl)c(C)cc1NC(=O)CSc1nnc(CCC(=O)O)c(=O)[nH]1	4	-3	0	2	.
CCN(CC)CCNC(=O)C1(O)c2cc(Br)ccc2NC(=O)N1c1ccc(Cl)cc1 (stereo unspecified)	4	-3	0	3	-5
CCN(CC)CCn1c(NS(=O)(=O)c2ccc(C)cc2)nc2ccccc21	12	.	0	2	.
CC1CN(C(C)CO)C(=O)c2cc(NC(=O)Nc3ccc(C(F)(F)F)cc3)ccc2OC1CN(C)C(=O)Nc1ccc(F)cc1 (stereo unspecified)	-4	.	.	-3	.
Cc1ccc(C(=O)N2C(=O)C(c3ccccc3)Oc3ccccc32)cc1 (stereo unspecified)	8	1	110*	-1	8
CC(C)C(NC(=O)c1ccccc1F)C(=O)NCc1ccc(F)cc1 (stereo unspecified)	7	2	0	2	9
Cc1cc2ncn(/N=C/c3ccc([N+](=O)[O-])s3)c2cc1C	.	-7	0	.	1
O=C(OCc1ccccc1F)c1cc2ccccc2cc1O	87*	-4	-1	3	3
N#C/C(=C\c1cccs1)C(=O)c1ccccc1Cl	-3	10	.	6	63*
CCN1CCN(c2cc(SC(C)C)nc(-c3ccc(OC)cc3)n2)CC1	93*	-5	0	-3	-3
O=C(Nc1nnc(C2=COCCO2)o1)c1cccc(Br)c1	99*	-1	59*	92*	1
CC(=O)/C=C(\C)Nc1ccccc1O	-1	-2	43*	8	-1
O=C(Nc1ccc(Cl)c(Cl)c1)N1CCCCCC1	-8	-1	0	-5	7
COC(=O)C1CC23C=CCN4CCC5(c6ccccc6NC15C2C)C43 (stereo unspecified)	.	1	0	.	57*
O=S(=O)(c1ccc(F)cc1)c1snnc1-c1ccccc1	1	1	11	10	61*
CCCNc1nc(-c2cc(C(=O)Nc3ccccc3)on2)cc(C(C)C)n1	.	.	365*	.	-11
COc1ccc(S(=O)(=O)NC2CC3CCC2C3)cc1Br (stereo unspecified)	-1	1	81*	3	-6
CSc1ccc(/C=C(\C#N)C(=O)NC2CCCCC2C)cc1 (stereo unspecified)	-25	-3	0	-2	-3
Cc1ccccc1-n1cnc2cc(NCc3cccs3)ccc21	8	-1	1	4	3
CCCN(CC(=O)Nc1ccccc1Br)CC(=O)Nc1ccc(F)c(F)c1F	-3	-2	4	4	-10
SMILES	Sa ugtP lethal	3CLpro inhibitor	PfHsp40 rescue	RN4220 kill	BJeLR lethal
C=CCNC(=O)N1c2ccccc2Sc2ccccc21	-4	2	57*	1	4
O=S(=O)(c1cccc(Cl)c1)N1CCCC1	6	-7	-1	1	0
O=C(Nc1ccc(Cl)c(Cl)c1)Nc1ccc(Br)cc1F	99*	-2	15	100*	0
O=C(COC(=O)c1cccc(NS(=O)(=O)c2ccc(F)c(F)c2)c1)NC(=O)NC1CCCCC1	-17	7	3	4	-2
CCCCCCSc1ccc([C@H]2N[C@@](C)(C(=O)OC)[C@H]3C(=O)N(C)C(=O)[C@@H]23)cc1	.	.	39*	.	13
CC12CCC3C(CCC4(O)CC(O)CCC34C=O)C1(O)CCC2C1=CC(=O)OC1 (stereo unspecified)	.	.	-1	.	.
CN(C)c1ncnc2c1ncn2C1CCCCO1 (stereo unspecified)	2	.	0	-2	.
CC1=Nc2cc(C(=O)NCc3ccco3)ccc2Sc2ccc(C)cc21	-11	5	-1	1	54*
CS(=O)(=O)N1CCN(c2ccccc2NC(=O)c2ccc([N+](=O)[O-])o2)CC1	88	2	0	100*	-1
